# Laboratory results reported in PubChem BioAssay AID1986 (Sanford-Burnham Center for Chemical Genomics, 2009).
# “And” between values parts separate entries of the source, which are not always exact repeats. Identical values can stand only once. Screen size: about 290,000 compounds; about 890 (0.31%) were called active. Cut-off read from the data, not from the text of the source: active = inhibition mostly above about 52% (no sharp cut-off); inactive = mostly below about 76%. For the sample, actives were picked, then their nearest neighbours and some compounds at random. A structure can be active in one record and inactive in another.
# Assay: inhibitors of HIV fusion peptide binding, primary screen, biochemical, uHTS, fluorescence dequenching (AID 1986)
# Conditions: cell-free peptide binding, 30 min, stronger effect = higher value
# [1] = measured here: repeat confirmation average inhibition, at 18.6 µM
SMILES,inhibition (at 20 µM),inhibition [1]
COc1ccc2c3c(cccc13)OC2=O,-1.2% (inactive),
O=C(O)c1ccccc1NS(=O)(=O)c1cccc(C(F)(F)F)c1,7.8% (inactive),
O=C(Nc1cccc(-c2cn3ccccc3n2)c1)c1cnccn1,-0.3% (inactive),
O=C(N/N=C/c1ccccc1C(=O)O)c1cc(-c2ccc3c4c(cccc24)CC3)n[nH]1,69.6% (active),
COc1cc(/C=C2/C(=N)N3N=C(CC(=O)N4CCOCC4)SC3=NC2=O)ccc1OC(C)c1ccccc1 (stereo unspecified),36% (inactive),
CCN(CC)c1ccc(/C=C2/SC(=O)N(C(C)C)C2=O)o1,2.5% (inactive),
CCCCCn1c(=O)[nH]c2cc(C(=O)NCCN3CCCCC3C)ccc2c1=O (stereo unspecified),0.7% (inactive),
CC[n+]1ccc(/C=C/c2c[nH]c3ccccc23)cc1,97.2% (active),77.7%
COc1ccccc1NC(=O)/C(C#N)=C/C=C/c1ccco1,24.1% (inactive),
COc1ccc(CCC(=O)Nc2ccccc2C(F)(F)F)cc1,0% (inactive),
CCOC(=O)/C(C#N)=C/c1ccc(-c2ccsc2C(=O)OC)o1,61.4% (active),
O=C1NC(=Nc2ccc3ccccc3c2)S/C1=C/c1ccco1,54.8% (active),
COC(=O)C1=NN(c2ccccc2)C2C(=O)N(c3ccccc3OC)C(=O)C12 (stereo unspecified),1.2% (inactive),
COc1cccc(/C=C2/C(=O)NN(c3ccccc3)C2=O)c1,15.8% (inactive),
CN(C(=O)COC(=O)CNC(=O)c1ccccc1Cl)c1ccccc1,-0.3% (inactive),
N#Cc1c(NC(=S)NC(=O)c2ccccc2)sc2c1CCN(CCc1ccccc1)C2,138% (inactive),
COc1cc(OC)c(-c2c3cc(O)c(=O)cc-3oc3cc(O)c(O)cc23)cc1OC,82.9% (active),
Cc1ccc(NC(=O)COC(=O)c2ccccc2-c2nc3ccccc3s2)c(C)c1,1.4% (inactive),
CC1(C)CC(NCc2cccc([N+](=O)[O-])c2)CC(C)(C)N1,-1.8% (inactive),
CCCN1CCc2c(sc(NC(=S)NC(=O)c3ccccc3)c2C#N)C1,78.4% (active),
COC(=O)c1ccc(OCC2c3cc(OC)c(OC)cc3CCN2C(=O)c2ccco2)cc1 (stereo unspecified),-1.1% (inactive),
O=C(Nc1ccccc1)c1ccc(NCC2CCCO2)c(S(=O)(=O)N2CCOCC2)c1 (stereo unspecified),-0.2% (inactive),
O=Cc1ccc(-c2nc3ccccc3s2)o1,1.2% (inactive),
O=C(NC(=S)NC1CCSC1=O)c1ccc([N+](=O)[O-])cc1 (stereo unspecified),-1.4% (inactive),

SMILES,inhibition (at 20 µM),inhibition [1]
CCC(C)NC(=O)COC(=O)c1cccnc1Nc1ccccc1F (stereo unspecified),0.1% (inactive),
O=C(NC(=S)Nc1ccc(CN2CCCCC2)cc1)c1ccco1,0.8% (inactive),
O=[N+]([O-])c1nn(-c2ccc3c(c2)OCCO3)n(O)c1=NCc1ccc(F)cc1Cl,51.7% (active),
CCS(=O)(=O)c1ccc2oc(Nc3cc(Cl)ccc3OC)nc2c1,-1% (inactive),
CC(/C=C1\SC(=S)N(NS(=O)(=O)c2ccc(C)cc2)C1=O)=C\c1ccccc1,56.5% (active),
Cc1c2cc(O)c(=O)cc-2oc2cc(O)c(O)cc12,150% (inactive) and 61.1% (active),
O=C(CN1c2ccccc2Sc2ccccc21)N/N=C/c1ccc(Cl)cc1,-1% (inactive),
Cc1cccc(C)c1NC(=O)CN(C)C(=O)c1ccccc1C(=O)N(C)Cc1ccccc1,-1.3% (inactive),
Cc1cc2c(n1-c1ccc(C(=O)O)cc1)CCCCC2,57.7% (active),
Oc1ccccc1N1CCN(C(=S)NCCc2ccccc2)CC1,9.4% (inactive),
CCN(CC)S(=O)(=O)c1ccc(C(=O)Nc2nnc(-c3ccco3)o2)cc1,9.7% (inactive),
COc1ccc2[nH]cc(/C=C/c3cc[n+](C)cc3)c2c1,18.3% (inactive),
CC1=CC(=O)c2c(O)ccc(O)c2C1=O,68.3% (active),
O=C(/C=C/c1ccccc1)Nc1ccc(Cl)cn1,1% (inactive),
Cn1nc(CC(=O)Nc2cccnc2N2CCOCC2)c2ccccc2c1=O,0.1% (inactive),
O=S(=O)(Cc1ccccc1)NCC1CCCO1 (stereo unspecified),-2.7% (inactive),
Cn1cnnc1SCC(=O)Nc1ccc(Cl)cc1,1.9% (inactive),
Cn1cccc1/C=C1\SC(=S)N(NC(=O)c2ccccc2)C1=O,35.3% (inactive),
Cn1c(N=Nc2ccc(N3CCOCC3)cc2)[n+](C)c2ccccc21,-4.1% (inactive),
O=C(COc1ccc(F)cc1)N(Cc1cccs1)C1CCS(=O)(=O)C1 (stereo unspecified),3.2% (inactive),
CCN1CCN(c2c(/C=C3\SC(=S)N(Cc4ccco4)C3=O)c(C)c(C#N)c(=O)n2C)CC1,89.4% (active),167%
O=C1C(=Cc2cccn2-c2ccccc2)C(=O)c2ccccc21,50.1% (inactive),28.2%
N#Cc1cc(C(=O)c2cc(F)ccc2O)cn(-c2nccs2)c1=O,151% (inactive),
Cc1ccc(S(=O)(=O)N/N=C\c2cc([N+](=O)[O-])ccc2Cl)cc1,2.5% (inactive),

SMILES,inhibition (at 20 µM),inhibition [1]
C=Cc1ccc(C(=O)NC2CCCN(Cc3ccccc3F)C2)cc1 (stereo unspecified),1.1% (inactive),
CCS(=O)(=O)C1=NN2C(=N)/C(=C\c3ccc(SCc4ccco4)o3)C(=O)N=C2S1,72.8% (active),
COC(=O)c1ccc(COc2ccc(/C=N/Nc3cccc(C(=O)O)c3)cc2)cc1,58.9% (active),
O=C(CCN1C(=O)S/C(=C/c2ccccc2)C1=O)Nc1ccc(C(=O)O)c(O)c1,29.4% (inactive),
N#C/C(=C/c1ccc(N2CCCCC2)cc1)c1cccc(F)c1,1.6% (inactive),
O=c1cc2oc3cc(O)c(O)cc3c(-c3ccccc3[N+](=O)[O-])c-2cc1O,34.3% (inactive),
O=C1NN(c2ccccc2)C(=O)/C1=C/c1ccc(Sc2cccc3ccccc23)o1,71.8% (active),
CCc1nnc(NS(=O)(=O)c2ccc(NC(=S)NC(=O)/C=C/c3ccc(OC)cc3)cc2)s1,34.6% (inactive),
CN(C)c1cccc(C(=O)NNC(=S)NC2CC3CCC2C3)c1 (stereo unspecified),-1.9% (inactive),
COc1ccc(OC)c(/C=N/NC(=O)CNC(=O)c2cccc3ccccc23)c1,-1.3% (inactive),
Cc1c(Cl)c(C(=O)NC2C3CC4CC(C3)CC2C4)nn1C (stereo unspecified),-1.2% (inactive),
CCOc1cc(/C=N/NC(N)=O)ccc1OCC(=O)Nc1ccc(C)c(C)c1,-2% (inactive),
CCOC(=O)c1c(O)c2ccccc2oc1=O,-0.2% (inactive),
O=C(/C=C/c1ccccc1)NCCSCc1ccccc1Cl,-2.6% (inactive),
N#Cc1c(C(F)(F)F)cc(-c2ccccc2)nc1SCc1nc(N)nc(N2CCOCC2)n1,66.7% (active),
O=C(N/N=C/c1cc2c(cc1Br)OCO2)c1cc2ccccc2o1,-0.4% (inactive),
COc1ccc2c(ccc[n+]2CC(=O)c2ccccc2)c1,1.3% (inactive),
CCOC(=O)c1cc2c(=O)n3cccc(C)c3nc2n(C)c1=N,59.9% (active),
CC(C)(C)n1nc2c(c1NC(=O)Cc1cccc3ccccc13)CS(=O)C2 (stereo unspecified),-1.8% (inactive),
O=C(/C=C/Nc1cccc(F)c1)c1ccco1,1.5% (inactive),
COc1ccc(O)c(/C=c2/sc3nc4cc(C)c(C)cc4n3c2=O)c1,-3.1% (inactive),
COc1ccc(NC(C)C(=O)Nc2ccc(C#N)cc2)cc1Cl (stereo unspecified),0.7% (inactive),
CC(C)(C)C1C/C(=C/c2ccccn2)C(=O)/C(=C/c2ccccn2)C1 (stereo unspecified),3.1% (inactive),
CCN(CC)S(=O)(=O)c1ccc2c(c1)nc(SCC(N)=O)n2-c1ccc(OC)cc1,-1.3% (inactive),

SMILES,inhibition (at 20 µM),inhibition [1]
CCOC(=O)c1c(-c2ccccc2)csc1NC(=O)/C(C#N)=C/c1ccc(OC)c(OC)c1,24.6% (inactive),
Cc1ccc(S(=O)(=O)c2cc3c(=O)n4ccccc4nc3n(CCc3ccccc3)c2=N)cc1,25% (inactive),
CC(C(=O)N1CCN(C(=O)c2ccco2)CC1)n1sc2ccccc2c1=O (stereo unspecified),1.6% (inactive),
Nc1ccc2c3c(cccc13)C(=O)N(c1ccccc1)C2=O,142% (inactive),
O=C(O)c1ccc(Cl)c2c1C1C=CCC1C(c1ccccn1)N2 (stereo unspecified),-3.1% (inactive),
Cc1c2ccccc2nc2c(F)c(NCCO)c(F)c(F)c12,23.4% (inactive),
COc1ccc(C(=O)C23CC4CC(C2)CC(C(=O)c2ccc(OC)cc2)(C4)C3)cc1,-1.1% (inactive),
CC(Sc1ccccc1)C(=O)NCCc1ccccc1 (stereo unspecified),0.1% (inactive),
CCC1=NN2C(=N)/C(=C\c3cccn3-c3ccc(C)c(C)c3)C(=O)N=C2S1,35.7% (inactive),
COc1ccc([N+](=O)[O-])cc1/C=N/NC(=O)/C(=C\c1cccs1)NC(=O)c1ccccc1,-1.3% (inactive),
O=C(O)c1cccc(-n2cccc2C=C2C(=O)c3ccccc3C2=O)c1,30.1% (inactive),
COc1ccc(-n2c(C)cc(/C=C3\SC(=S)N(Cc4ccco4)C3=O)c2C)cc1,38.3% (inactive),
CC1(C)CCCC2=C1CC1C(=O)N(Cc3cccnc3)C(=O)C1C2 (stereo unspecified),1.5% (inactive),
Cc1cccc(C2=N/C(=C\c3cccs3)C(=O)O2)c1,4.7% (inactive),
Cc1ccc(S(=O)(=O)Nc2nc(-c3ccc(F)cc3)cs2)cc1,20% (inactive),
CCN(CC)c1ccc2cc(C(N)=O)c(=N)oc2c1,136% (inactive),
COc1ccc(OC)c2[nH]c(=O)c(CCNC(=O)c3ccc(S(=O)(=O)N4CCCCC4)cc3)cc12,-1.4% (inactive),
CC1CCN(S(=O)C23CC4CC(CC(C4)C2)C3)CC1 (stereo unspecified),1.3% (inactive),
Cc1cc(C)cc(NC(=O)c2cccn2-c2ncc(C(F)(F)F)cc2Cl)c1,2.6% (inactive),
c1ccc(-c2nc3ccccc3c3nncn23)cc1,-1.8% (inactive),
CC(C)NC(=O)CSc1nnc(-c2ccc(S(=O)(=O)N3CCCC3)cc2)n1CC1CCCO1 (stereo unspecified),-1.1% (inactive),
